In the supplement of paper PMC10981050 one finds cell viability data, which are given here for 11 compounds.

Several values for one entry are separate records, joined by “and”; a condition that tells them apart may be missing. Equal values may be shown once. Where a name gives a salt, the structure may show the parent alone.

The subject of the assay is K562. The experiment in a line: cell viability relative to vehicle control; higher = less cytotoxic. Conditions: 10 µM; SRSF2 genotype: SRSF2 P95H/wt. The method in brief: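 CRISPR-edited mutant clones and isogenic wild-type clones from four leukaemia lines were screened against Selleck bioactive, kinase and epigenetic probe libraries, with identity-inconsistent compounds excluded. Each compound was acoustically dispensed at a single 10 µM dose into 384-well plates holding 2000 cells in 50 µL medium per well. After 48 h the supernatant was removed and CellTiter-Glo luminescence was read. Viability was expressed as percent of the on-plate vehicle control and analysed in Genedata Screener.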
Usually cell viability stands for a read-out of living cells in per cent, often relative to untreated cells. `O=C(Nc1cccc(Cl)c1)Nc1ncc(CCNc2ncnc3ccsc23)s1` [SNS-314 Mesylate]: the cell viability is 63.5% and 68.5%.
On to `O=C(c1cn(Cc2cncn2Cc2ccc(Br)cc2)cc1-c1cccc2ccccc12)N1CCOCC1`, for which the cell viability was 48.4% and 62.4%.
For the compound `COc1cc(N2CCN(C)CC2)ccc1Nc1nccc(-c2cn(C)c3cnccc23)n1`, the cell viability is 63.7% and 63.4%.
The same measure for `O=c1c(-c2ccc(O)cc2)coc2cc(O[C@@H]3O[C@H](CO)[C@@H](O)[C@H](O)[C@H]3O)ccc12` [Daidzin]: 94.3% and 101%; for `COc1nc(C)cnc1NS(=O)(=O)c1cccnc1-c1ccc(-c2nnco2)cc1` [Zibotentan (ZD4054)]: 98.4% and 103%.
As for `Nc1ccc(-c2cccc(C(=O)Nc3cnc4nc(N5CCOCC5)oc4c3)n2)cn1`, the figure is 96.8% and 100%.
The same measure for `C[C@@H]1CC[C@@]2(OC1)O[C@H]1C[C@H]3[C@@H]4CC=C5C[C@@H](O[C@@H]6O[C@H](CO)[C@@H](O)[C@H](O)[C@H]6O)CC[C@]5(C)[C@H]4CC[C@]3(C)[C@H]1[C@@H]2C` [Trillin]: 87.5% and 97.2%; for `CCCC(C)NC(=O)c1ccc(Cl)c(Cl)c1` (stereo unspecified): 101% and 97.6%.
Take `C[C@@H]1C/C=C/C=C/C=C/C=C/[C@H](O[C@@H]2O[C@H](C)[C@@H](O)[C@H](N)[C@@H]2O)C[C@@H]2O[C@](O)(C[C@@H](O)C[C@H]3O[C@@H]3/C=C/C(=O)O1)C[C@H](O)[C@H]2C(=O)O` [Natamycin]: the cell viability was 102% and 105%.
The same measure for `CN1CCN(c2ccc(Nc3ncc4cc(C#N)c(=O)n(C5CCCC5)c4n3)cc2)CC1`: 79.5% and 104%; for `COc1ccc(-c2oc3c(CC=C(C)C)c(O[C@@H]4O[C@H](CO)[C@@H](O)[C@H](O)[C@H]4O)cc(O)c3c(=O)c2O[C@@H]2O[C@@H](C)[C@H](O)[C@@H](O)[C@H]2O[C@@H]2O[C@@H](C)[C@H](O)[C@@H](O)[C@H]2O)cc1` [Epmedin C]: 104% and 108%.
